Screens: PubChem, National Center for Advancing Translational Sciences (NCATS)
Only a selection was taken, and hits are over-represented in it overall.
KDM5B inhibitor = blocks human KDM5B histone demethylase activity; Potency, µM (titrated, usually from 57.7 µM), usual class: inhibitors; hit rate 2.6% among 220,000; Q9UGL1; KDM5B demethylase, FDH-coupled NADH fluorescence (FDH is formaldehyde dehydrogenase); active = well fitted inhibition curve with a large enough effect; also: 0% is about no effect; nearly all actives have a fitted effect of over 70% in size
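Coupled FDH/NAD⁺ fluorescence readout. KDM5BΔAP 200 nM final; compound titration, 10 min RT preincubation; substrate mix 12.5 µM H3K4me3, 25 µM 2-OG, 50 µM Fe(II), 100 µM ascorbate, 0.25 mM NAD⁺, 0.25 U/mL FDH; ΔRFU over 30 min.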
The depositor's hits bear a star. Potency is read from the fitted curve at half-maximal effect.

How did CCCc1cc(C(=O)N2CCC(=O)N(CC3CC3)C(C(C)C)C2)n[nH]1 (configuration not stated) do in these assays?
KDM5B inhibitor: inactive

What do the screens show for `CCCCCCCNCCCCCCC`?
KDM5B inhibitor: inactive

What do the screens show for `CCc1ccc(-c2nc(C3CC(=O)N(c4ccc(Cl)cc4)C3)no2)cc1` (configuration not stated)?
KDM5B inhibitor: inactive

How did COc1ccc(CCNC(=O)c2c(C)noc2-c2ccc3c(c2)OCO3)cc1OC do in these assays?
KDM5B inhibitor: 28µM*

Results for CN(C)C(=O)c1ccn2cncc2c1 ?
KDM5B inhibitor: 35µM*

How did Cn1c(CNC(=O)C(Cc2ccccc2)NC(=O)Cc2ccc(Cl)cc2)cc(=O)n(C)c1=O (configuration not stated) do in these assays?
KDM5B inhibitor: inactive

What do the screens show for `CCCCc1ccc(NC(=O)c2nn(CC)c(=O)c3ccccc23)cc1`?
KDM5B inhibitor: inactive

How did COc1ccccc1-c1nc(-c2nnn3c2COC(c2ccc(Cl)cc2)C3)no1 (configuration not stated) do in these assays?
KDM5B inhibitor: 14µM*

Results for O=c1c2nc(Nc3ccccc3)ccc2ncn1-c1ccccc1 ?
KDM5B inhibitor: inactive

How did Cc1[nH]cnc1CN1CCNc2cc(-c3ccccc3)ncc2C1 do in these assays?
KDM5B inhibitor: 32µM*

How did COc1ccc(Cn2c(-c3ccc(F)cc3)nc(C)c(CCO)c2=O)cc1F do in these assays?
KDM5B inhibitor: inactive

Results for O=C(NCCc1cccnc1)C1CC2CCC1C2 (configuration not stated) ?
KDM5B inhibitor: inactive

How did Fc1ccc(-c2noc([C@@H]3CCCN3Cc3ccccc3)n2)nc1 do in these assays?
KDM5B inhibitor: inactive

Results for O=C(CSc1ccc2ccccc2c1)N(C1CCCC1)C1CCS(=O)(=O)C1 (configuration not stated) ?
KDM5B inhibitor: inactive

Results for Cc1nc(C)c(C(=O)NCc2cccs2)s1 ?
KDM5B inhibitor: inactive

Results for COCCNC(=O)c1nc(-c2ccc([S+](C)(=O)[O-])cc2)c2ccccn12 ?
KDM5B inhibitor: inactive

What do the screens show for `O=C(c1cc2ccccc2oc1=O)N(Cc1cccc(Cl)c1)Cc1ccco1`?
KDM5B inhibitor: inactive

What do the screens show for `Cc1ccc(-c2nnc(C3CCN(S(=O)(=O)c4ccc(C)c(C)c4)CC3)o2)cc1`?
KDM5B inhibitor: inactive

What do the screens show for `CC(C)(C)C(=O)NC(NC(=O)C(C)(C)C)c1ccc(F)cc1`?
KDM5B inhibitor: inactive

Results for Cn1cnc(C(=O)N[C@H]2CCOC[C@H]2C2CCOCC2)c1 ?
KDM5B inhibitor: inactive

How did COC[C@@H]1CN(Cc2cc(OC)cc(OC)c2)C[C@H]1C(=O)N(C)C do in these assays?
KDM5B inhibitor: inactive

How did N#Cc1cccc(CN2C[C@@H](CO)[C@H](c3ccccn3)C2)c1 do in these assays?
KDM5B inhibitor: 13µM*

Results for CC(C(=O)N1CCn2nc(Cc3ccccc3)cc2C1)c1ccc(O)cc1 (configuration not stated) ?
KDM5B inhibitor: inactive

Results for Cc1cc(=O)n(CC(=O)Nc2ccc(C(F)(F)F)cc2)c(N2CCOCC2)n1 ?
KDM5B inhibitor: inactive

What do the screens show for `O=C(CCc1ncc(-c2ccccc2F)o1)NCc1ccccc1`?
KDM5B inhibitor: inactive

What do the screens show for `CCOC(=O)C1=CN(CC(=O)N(CC)c2cccc(C)c2)S(=O)(=O)N=C1C`?
KDM5B inhibitor: inactive

How did Cc1nn(Cc2ccccc2)c(C)c1CNS(=O)(=O)c1cccc(C#N)c1 do in these assays?
KDM5B inhibitor: inactive

How did Cc1cccc(C(=O)NCCc2noc(C3CC3)n2)c1 do in these assays?
KDM5B inhibitor: inactive

What do the screens show for `COc1cc2cc(CN3CCC[C@@H]3CO)c(-c3cccc(Cl)c3)nc2cc1OC`?
KDM5B inhibitor: 25µM*

What do the screens show for `COc1ccc(CNC(=O)Cn2c(=O)nc(-c3ccccc3)c3ccccc32)cc1OC`?
KDM5B inhibitor: inactive

How did Cc1cnn(CCC(=O)NC2CCN(c3ccc(=O)n(C)n3)CC2)c1 do in these assays?
KDM5B inhibitor: inactive

How did CN(C)C(=O)N1CCC2(CC1)CN(C(=O)c1cccc3[nH]ccc13)Cc1ccccc1O2 do in these assays?
KDM5B inhibitor: 50µM*

What do the screens show for `Cc1c(-c2ccccc2F)[nH]c2ccc(CNC(=O)CCN3CCCO3)cc12`?
KDM5B inhibitor: 25µM*

How did O=C(N[C@@H]1CCOC[C@H]1O)c1cnn2cc(CCO)cnc12 do in these assays?
KDM5B inhibitor: 28µM*

What do the screens show for `COc1ccc(C2(C(=O)NCC(=O)N3CCCCCNC(=O)CC3c3ccccc3)CC2)cc1` (configuration not stated)?
KDM5B inhibitor: inactive

Results for CC(C)CC(N)c1ccccc1 (configuration not stated) ?
KDM5B inhibitor: inactive

Results for CNC(=O)NC(=O)CNc1ccccc1N(C)Cc1ccccc1 ?
KDM5B inhibitor: inactive
